# Results taken from paper PMC11574364.
# Columns and labels:
# Test in all cases: protein domain microarray probed with biotinylated miRNA; Domain array: 20 mM Tris-HCl pH 7.4, 200 mM KCl, 0.2 mM EDTA, 0.05% NP40, 2 ug/ul heparin, overnight 4 C. ORF array: PBS pH 7.0 with RNase inhibitor, 100 ng RNA; high values mean tight binding
# Settings in all cases: ssRNA
# [1] = target: HUR (Homo sapiens, UniProt Q15717)
# [2] = target: PABPC4L (Homo sapiens, UniProt P0CB38)
# [3] = target: snRNP B2 (Homo sapiens, UniProt P08579)
# [4] = target: YTHDC1 (Homo sapiens, UniProt Q96MU7)
# [5] = target: snRNP A (Homo sapiens, UniProt P09012)
# [6] = target: SLIRP (Homo sapiens, UniProt Q9GZT3)
# [7] = target: SF3B6 (Homo sapiens, UniProt Q9Y3B4)
# [8] = target: SFRS9 (Homo sapiens, UniProt Q13242)
# Chain of SFRS9 (Q13242 whole entry): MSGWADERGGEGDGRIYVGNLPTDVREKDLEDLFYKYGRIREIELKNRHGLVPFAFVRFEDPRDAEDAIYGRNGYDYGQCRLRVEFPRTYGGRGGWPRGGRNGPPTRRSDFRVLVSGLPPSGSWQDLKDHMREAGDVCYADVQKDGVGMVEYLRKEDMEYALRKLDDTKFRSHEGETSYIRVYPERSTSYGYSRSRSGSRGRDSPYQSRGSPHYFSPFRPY
# Chain of HUR (Q15717 whole entry): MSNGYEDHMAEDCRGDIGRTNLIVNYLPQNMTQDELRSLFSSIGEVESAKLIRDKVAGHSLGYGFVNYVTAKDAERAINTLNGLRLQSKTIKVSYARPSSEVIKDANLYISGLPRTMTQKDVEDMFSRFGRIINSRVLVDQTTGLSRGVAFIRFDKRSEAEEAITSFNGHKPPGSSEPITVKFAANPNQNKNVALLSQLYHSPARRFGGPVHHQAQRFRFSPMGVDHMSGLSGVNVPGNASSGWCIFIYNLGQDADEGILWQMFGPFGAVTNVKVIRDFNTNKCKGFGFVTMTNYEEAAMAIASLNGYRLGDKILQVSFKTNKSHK
# Chain of snRNP B2 (P08579 whole entry): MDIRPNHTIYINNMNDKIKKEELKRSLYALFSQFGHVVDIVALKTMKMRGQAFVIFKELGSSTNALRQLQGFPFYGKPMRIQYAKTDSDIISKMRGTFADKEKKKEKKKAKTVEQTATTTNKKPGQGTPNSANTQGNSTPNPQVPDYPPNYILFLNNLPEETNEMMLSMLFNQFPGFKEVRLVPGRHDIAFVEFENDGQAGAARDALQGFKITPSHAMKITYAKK
# Chain of PABPC4L (P0CB38 whole entry): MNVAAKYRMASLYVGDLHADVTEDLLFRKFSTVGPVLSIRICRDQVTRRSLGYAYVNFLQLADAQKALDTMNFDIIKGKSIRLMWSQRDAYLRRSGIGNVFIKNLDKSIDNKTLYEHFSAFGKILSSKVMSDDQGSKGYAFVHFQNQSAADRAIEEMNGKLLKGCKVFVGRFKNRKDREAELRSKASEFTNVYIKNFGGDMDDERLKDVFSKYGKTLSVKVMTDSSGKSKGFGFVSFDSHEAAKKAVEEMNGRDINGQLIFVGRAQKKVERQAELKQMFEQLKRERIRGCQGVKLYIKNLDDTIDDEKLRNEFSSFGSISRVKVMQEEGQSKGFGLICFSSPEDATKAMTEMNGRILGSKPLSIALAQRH
# Chain of SF3B6 (Q9Y3B4 whole entry): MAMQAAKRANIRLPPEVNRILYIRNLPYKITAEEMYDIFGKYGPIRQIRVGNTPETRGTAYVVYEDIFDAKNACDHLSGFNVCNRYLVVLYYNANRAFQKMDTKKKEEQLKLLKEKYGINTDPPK
# Chain of snRNP A (P09012 whole entry): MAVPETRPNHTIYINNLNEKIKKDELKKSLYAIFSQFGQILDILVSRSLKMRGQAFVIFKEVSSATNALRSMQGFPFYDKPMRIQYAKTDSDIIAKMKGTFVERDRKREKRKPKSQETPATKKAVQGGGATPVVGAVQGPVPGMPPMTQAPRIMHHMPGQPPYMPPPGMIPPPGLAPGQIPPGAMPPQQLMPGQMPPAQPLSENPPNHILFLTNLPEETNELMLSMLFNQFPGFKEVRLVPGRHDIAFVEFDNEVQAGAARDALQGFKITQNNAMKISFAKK
Sequence,binding signal [1],binding signal [2],binding signal [3],binding signal [4],binding signal [5],binding signal [6],binding signal [7],binding signal [8]
UGAGGUAGUAGGUUGUAUGGUU,1165 ± 9.92 fluorescence intensity,506 ± 42.2 fluorescence intensity,184 ± 4.53 fluorescence intensity,122.4 ± 0.332 fluorescence intensity,372 ± 10.2 fluorescence intensity,107 ± 4.07 fluorescence intensity,136 ± 26.8 fluorescence intensity,343 ± 5.06 fluorescence intensity
UAGCUUAUCAGACUGAUGUUGA,219 ± 16.5 fluorescence intensity,,24.4 ± 2.86 fluorescence intensity,,25.3 ± 14.1 fluorescence intensity,24.4 ± 1.37 fluorescence intensity,,54.9 ± 6.63 fluorescence intensity
UGAGGUAGUAGGUUGUGUGGUU,1300 ± 85.7 fluorescence intensity,523 ± 82.5 fluorescence intensity,296 ± 33.8 fluorescence intensity,179 ± 8.44 fluorescence intensity,236.6 ± 1.37 fluorescence intensity,232 ± 20.1 fluorescence intensity,282 ± 3.13 fluorescence intensity,580 ± 35.6 fluorescence intensity
AGAGGUAGUAGGUUGCAUAGUU,1350 ± 50 fluorescence intensity,466 ± 20.9 fluorescence intensity,147 ± 5.66 fluorescence intensity,80.4 ± 1.63 fluorescence intensity,342 ± 6.74 fluorescence intensity,104 ± 2.51 fluorescence intensity,117.8 ± 0.707 fluorescence intensity,273 ± 31 fluorescence intensity
CAGUGCAAUGAUGAAAGGGCAU,652.6 ± 4.58 fluorescence intensity,380 ± 28.5 fluorescence intensity,164 ± 16.3 fluorescence intensity,64.9 ± 3.94 fluorescence intensity,224 ± 14.6 fluorescence intensity,55.4 ± 6.36 fluorescence intensity,58.7 ± 1.9 fluorescence intensity,370 ± 18.4 fluorescence intensity
UGAGGUAGUAGGUUGUAUAGUU,477 ± 14 fluorescence intensity,129 ± 51.7 fluorescence intensity,43.98 ± 0.219 fluorescence intensity,25.3 ± 0.502 fluorescence intensity,28 ± 0.686 fluorescence intensity,32.41 ± 0.262 fluorescence intensity,31.6 ± 1.95 fluorescence intensity,37.9 ± 10.5 fluorescence intensity
